# Source: article PMC5540273 (PLoS ONE, 2017)
# System: CAMK2A
# Settings: concentration: 1 μM, replicates: in singlicate; n = 1
# 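Also: KINOMEscan kinase panel screen.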
row,SMILES,%Inh [%]
1,CC(C)N1CCC(n2cnc(-c3ccc(F)cc3)c2-c2ccnc(N)n2)CC1 [SB-223132],4
2,Nc1n[nH]c2nnc(-c3ccccc3)cc12 [SB-517389],0
3,C[C@H]1CC[C@@H](C(=O)Nc2ccccc2)CN1c1cc(-c2ccc3c(N)n[nH]c3c2)nc(N)n1 [GSK2283293],0
4,CN1CCC(n2cnc(-c3ccc(F)cc3)c2-c2ccnc(NC3CCNCC3)n2)CC1 [SB-229482],0
5,Fc1cccc(COc2ccc(Nc3ncnc4sc(-c5ccc[nH]5)cc34)cc2Cl)c1 [GW707818],0
6,O=C(Nc1ccccc1F)NC1CCN(c2ccnc(Nc3ccc(F)cc3)n2)C1 (stereo not drawn) [GSK1379722],0
7,Clc1ccc(-c2cc(-c3c[nH]nc3-c3ccccn3)ccn2)cc1 [GW681251],0
8,COc1cc2ncnc(Nc3ccc(OCc4ccccc4Br)c(Cl)c3)c2cc1OC.Cl [GI261590],0
9,Cl.Cl.c1ccc(-c2cc3ccncc3cc2OC2CCNCC2)cc1 [GSK1122999],0

# System: CAMK2B
# Settings: concentration: 1 μM, replicates: in singlicate; n = 1
row,SMILES,%Inh [%]
1,Oc1ccc2ncnc(Nc3ccc(OCc4ccccc4)cc3)c2c1 [GI262866],0
2,FC(F)(F)c1ccc(-c2cc(-c3c[nH]nc3-c3ccccn3)ccn2)cc1 [GW599550],0
3,CCc1nc(-c2cccc(C)c2)c(-c2ccnc(NC(=O)c3ccccc3)c2)s1,0
4,CN1c2ccc(-c3ccc(C(=O)NCCO)cc3)cc2-c2[nH]ncc2S1(=O)=O,66
5,O=C(c1ccc(-c2cc(-c3c[nH]nc3-c3ccccn3)ccn2)cc1)N1CCCC1 [GW792479],5
6,COc1ccc(-c2oc3ncnc(N)c3c2-c2ccc(OC)cc2)cc1 [SB-589132],0
7,CCc1nc(-c2cccc(N(C)S(=O)(=O)c3ccccc3)c2)c(-c2ccnc(Nc3ccc(N4CCN(C(C)=O)CC4)nc3)n2)s1 [GSK1645895],0
8,Fc1cccc(COc2ccc(Nc3ncnc4cc[nH]c34)cc2Cl)c1,28
9,Cl.c1ccc(Cn2ncc3cc(Nc4ncnc5ccccc45)ccc32)cc1 [GW273749],0
10,COC(=O)c1cccc(NC(=O)NCCNc2ccnc(Nc3ccc(F)cc3)n2)c1 [GSK1379883],0
11,Cl.c1ccc(Cn2ccc3cc(Nc4ncnc5ccccc45)ccc32)cc1 [GW275568],0
12,COc1ccc(Nc2nccc(N3CCC(NC(=O)c4cccc(NC(C)=O)c4)C3)n2)cc1 (stereo not drawn) [GSK1379732],0
13,Nc1nccc2scc(-c3ccc4c(c3)CCN4C(=O)Cc3cc(F)ccc3F)c12 [GSK2587663],0
14,Fc1ccc(Nc2nccc(-c3c(-c4ccc(Cl)cc4)nn4ncccc34)n2)cc1F [GW829058],18
15,CS(=O)(=O)CCNCc1ccc(-c2ccc3ncnc(Nc4ccc(OCc5ccccc5)c(Cl)c4)c3c2)o1.Cl [GW574783],0
16,Cn1ccc2ncnc(Oc3ccc(NC(=O)Nc4cccnc4)c(Cl)c3)c21,18
17,COc1ccc(NC(=O)c2ccc(-c3cc(-c4nnc(C)o4)ccc3C)cc2)cc1 [GW595885],0
18,NC(=O)c1sc(-n2cnc3ccccc32)cc1OCc1ccccc1F [GSK1024306],0
19,Fc1ccc(-c2ncn(CCCNCc3ccccc3)c2-c2ccncc2)cc1,6
20,CCC(CC)(CC)n1cnc2c(N)ncnc21 [SKF-97620],0
21,N#Cc1ccc(Oc2ccc(Nc3ncnc4cc[nH]c34)cc2Cl)cc1,22
22,O=C(Nc1n[nH]c2nc(-c3ccco3)c(Br)cc12)c1ccc(CN2CCCC2)cc1.O=C(O)[C@H](O)[C@@H](O)C(=O)O [SB-742352],0
23,COc1ccc(-c2nc3n(c2-c2ccncc2)CCC3)cc1 [SKF-104493],0
24,O=C(NCCCN1CCCC1=O)c1cnc(NCc2cc(Cl)ccc2Cl)nc1NC1CCNCC1,0
25,O=C(Nc1ccccc1)Nc1ccc(Oc2ccc3nccn3n2)cc1,0
26,CCCc1ccc(S(=O)(=O)NC2CCN(c3ccnc(Nc4ccc(OC)cc4)n3)C2)cc1 (stereo not drawn) [GSK1379737],0
27,COC(=O)c1c(-c2ccccc2)c2cc(Cl)ccc2c(=O)n1Cc1ccc(S(C)(=O)=O)cc1,0
